The results in this text go back to PubChem BioAssay (NCATS).

SMILES strings stand for the structures. Results filed as inconclusive are left out. The source made the active and inactive calls. The call rests on the fitted dose curve; in most records, active means well fitted cell-killing curve with a large enough effect; inconclusive means small, poorly fitted or top-dose-only effect, or effect the other way; inactive means no such curve, though single readings can be large or run the other way.
Potency means the concentration at half of the fitted maximal effect.

This test can be described thus: Quantitative High-Throughput drug screen in 47 multiple myeloma cell lines against the NCATS MIPE library collection: KMM1_JCRB cell viability assay (AID 1918960). Further: nearly all actives have a fitted effect of over 30% in size. The following applies: KMM1 myeloma viability, CellTiter-Glo ATP luminescence, 48 h; series mostly up to 45.8 µM. In short, it runs like this:
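Each line was plated at 500 cells/well and treated 48 h with library drugs. Viability came from CellTiter-Glo luminescence relative to DMSO and cell-free medium controls.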
For `O=C(Nc1ncc(-c2cc(C(F)F)nn2-c2c(Cl)cccc2Cl)s1)C1CC1`, the Potency was 264 nM (active).

As for `Cc1[nH]nc2ccc(-c3cncc(OC[C@@H](N)Cc4ccccc4)c3)cc12`, the Potency was 1320 nM (active).

For the molecule `Nc1ncnc2c1c(-c1cccc(OCc3ccccc3)c1)cn2C1CC(CN2CCCC2)C1` (stereo not drawn), the Potency was 4180 nM (active).

In the case of `COc1cc(C)c(Sc2cnc(NC(=O)c3ccc(CNC(C)C(C)C)cc3)s2)cc1C(=O)N1CCN(C(C)=O)CC1` (stereo not drawn), the Potency result is “inactive”.

On to `COc1cc2c(Oc3ccc(-c4cnc(Nc5ccc(F)cc5)n(C)c4=O)cc3F)ccnc2cc1OCCCN1CCOCC1`, for which the Potency is 1870 nM (active).

Turning to `C[C@@H]1COC(Nc2ccc3ncnc(Nc4ccc(OCc5nccs5)c(Cl)c4)c3c2)=N1`, the Potency is 10500 nM (active).

With `COc1cc2c(NC3CCN(C(C)C)CC3)nc(C3CCCCC3)nc2cc1OCCCN1CCCC1`, the Potency was 23500 nM (active).

For `Cc1cc(C(=O)N2CCN(c3cccc(Cl)c3)CC2)n(-c2ccccc2)n1`, the Potency is 187 nM (active).

Regarding `O=C(Cc1ccc(-c2ccc(OCCN3CCOCC3)cc2)cn1)NCc1ccccc1`, the Potency was 11.8 nM (active).

`Cn1cc(-c2[nH]c3cc(NC(=O)[C@H](N)C4CCCCC4)cc4c3c2C=NNC4=O)cn1`: the Potency is 526 nM (active).

On to `CNC(=O)c1ccccc1Nc1nc(Nc2ccc(N3CCOCC3)cc2OC)ncc1Cl`, for which the Potency was 296 nM (active).

With `CC(C)c1ccccc1Cc1cc(C(=O)Nc2ccc(S(=O)(=O)c3ccccc3C(C)(C)C)cc2)c(O)c(O)c1O`, the Potency result is “inactive”.

With `Nc1ccn([C@@H]2O[C@H](CO)[C@H](O)C2(F)F)c(=O)n1`, the Potency is 83.3 nM (active).
